From PubChem BioAssay
Activity calls are given as the source filed them. Unless noted, how the calls were made is not given here.

Columns and labels:
[1] = compounds binding Alexa647 anti-His antibody – biochemical, small-molecule microarray, 635 nm fluorescence, artefact control for SMM control protein annotation, primary screen (AID 1128); conditions: higher = more signal;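 further: score merges feature fluorescence with signal-to-noise for each printed compound spot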
[2] = test system: Human papillomavirus type 1a E7 protein (residues 1-88); assay: HPV1a E7 small-molecule binders, primary screen, biochemical, small-molecule microarray, residues 1-88, 635 nm (AID 1129); conditions: small-molecule microarray binding, fluorescence 635 nm; higher = more signal
[3] = target: Focal adhesion kinase 1 (Homo sapiens) (UniProt Q05397); assay: PTK2 protein binding on printed compound slides – biochemical, small-molecule microarray, 635/667 nm fluorescence, BSA, DTT, primary screen (AID 1130); conditions: 635 nm fluorescence, higher = more signal;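 further: composite of spot emission at 667 nm and signal to noise over triplicate slides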
Sequence of Focal adhesion kinase 1 (Homo sapiens) (Q05397 whole entry, looked up): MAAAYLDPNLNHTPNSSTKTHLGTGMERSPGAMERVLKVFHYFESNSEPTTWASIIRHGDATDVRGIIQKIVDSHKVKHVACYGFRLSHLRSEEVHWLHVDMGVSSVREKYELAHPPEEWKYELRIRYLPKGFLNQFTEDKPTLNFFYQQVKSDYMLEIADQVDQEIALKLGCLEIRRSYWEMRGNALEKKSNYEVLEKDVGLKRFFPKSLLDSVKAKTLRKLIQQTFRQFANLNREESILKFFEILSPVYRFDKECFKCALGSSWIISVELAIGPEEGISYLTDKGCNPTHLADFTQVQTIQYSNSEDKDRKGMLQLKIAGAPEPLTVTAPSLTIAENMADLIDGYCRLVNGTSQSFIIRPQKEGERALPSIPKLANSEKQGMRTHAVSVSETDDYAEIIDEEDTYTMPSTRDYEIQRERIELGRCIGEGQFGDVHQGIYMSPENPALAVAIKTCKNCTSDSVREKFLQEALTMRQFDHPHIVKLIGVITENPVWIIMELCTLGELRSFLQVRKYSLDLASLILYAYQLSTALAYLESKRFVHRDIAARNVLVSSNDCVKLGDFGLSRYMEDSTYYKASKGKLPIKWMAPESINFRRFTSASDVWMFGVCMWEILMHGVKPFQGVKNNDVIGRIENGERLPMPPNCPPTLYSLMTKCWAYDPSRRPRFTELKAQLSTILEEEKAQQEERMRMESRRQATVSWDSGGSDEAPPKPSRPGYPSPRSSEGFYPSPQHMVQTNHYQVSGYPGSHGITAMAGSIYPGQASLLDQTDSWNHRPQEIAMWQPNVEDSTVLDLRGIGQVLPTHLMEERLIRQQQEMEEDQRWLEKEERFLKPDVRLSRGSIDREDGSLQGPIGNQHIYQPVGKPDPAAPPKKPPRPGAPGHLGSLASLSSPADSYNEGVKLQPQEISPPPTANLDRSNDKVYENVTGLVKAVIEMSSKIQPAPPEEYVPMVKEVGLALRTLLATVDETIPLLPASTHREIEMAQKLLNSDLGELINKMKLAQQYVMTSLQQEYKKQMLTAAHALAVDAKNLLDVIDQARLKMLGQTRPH

[4] = test system: Fibrinogen (Alexa647-labelled); assay: Alexa647-fibrinogen binding to printed small molecules – biochemical, small-molecule microarray, 635/667 nm fluorescence, artefact control for SMM control-protein annotation, profiling panel (AID 1131); conditions: fibrinogen-A647 binding fluorescence, higher = more signal;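 further: z-score merges 667 nm fluorescence with per-spot signal-to-noise over triplicate slides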
[5] = target: Follistatin (Homo sapiens) (UniProt P19883); assay: FST protein binding to printed compounds – biochemical, small-molecule microarray, 635/667 nm fluorescence, primary screen (AID 1132); conditions: 635 nm fluorescence, higher = more signal
Sequence of Follistatin (Homo sapiens) (P19883 whole entry, looked up): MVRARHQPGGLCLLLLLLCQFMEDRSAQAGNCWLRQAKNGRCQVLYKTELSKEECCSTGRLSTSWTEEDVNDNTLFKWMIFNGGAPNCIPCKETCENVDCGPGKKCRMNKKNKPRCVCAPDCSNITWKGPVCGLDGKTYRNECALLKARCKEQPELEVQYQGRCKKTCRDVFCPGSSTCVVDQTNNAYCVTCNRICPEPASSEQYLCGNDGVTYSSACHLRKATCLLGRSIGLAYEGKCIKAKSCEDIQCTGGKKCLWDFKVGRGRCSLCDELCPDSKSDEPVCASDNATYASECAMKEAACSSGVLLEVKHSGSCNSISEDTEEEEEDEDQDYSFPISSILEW

[6] = target: Fibroblast growth factor 2 (Homo sapiens) (UniProt P09038); assay: basic fibroblast growth factor binding to printed compounds – biochemical, small-molecule microarray, 635/667 nm fluorescence, primary screen (AID 1133); conditions: FGF2, fluorescence 635/667, higher = more signal
Sequence of Fibroblast growth factor 2 (Homo sapiens) (P09038 whole entry, looked up): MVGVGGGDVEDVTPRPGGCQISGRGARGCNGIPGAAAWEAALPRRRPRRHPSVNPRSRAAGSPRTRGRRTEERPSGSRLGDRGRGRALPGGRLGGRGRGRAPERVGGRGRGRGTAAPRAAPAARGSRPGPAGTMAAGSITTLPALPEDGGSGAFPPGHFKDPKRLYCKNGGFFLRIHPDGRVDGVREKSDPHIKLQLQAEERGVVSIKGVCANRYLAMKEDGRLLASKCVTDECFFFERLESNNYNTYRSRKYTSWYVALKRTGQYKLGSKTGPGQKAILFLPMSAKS

[7] = JC-1 mitochondrial potential readout, lung cancer cells – cell-based, A549, JC-1 fluorescence, basal, 24 h, 100 nL, profiling panel (AID 1138); conditions: higher = more signal;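 further: A549 lung adenocarcinoma cells under basal conditions with no added stimulus; test concentration not given here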
[8] = test system: Lefty1; assay: Lefty1 protein binding to printed compounds – biochemical, small-molecule microarray, 635/667 nm fluorescence, primary screen (AID 1139); conditions: fluorescence 635/667, higher = more signal
[9] = test system: wheat germ agglutinin (Triticum aestivum), Alexa647-labelled; assay: Alexa647-WGA lectin binding to printed small molecules – biochemical, small-molecule microarray, 635/667 nm fluorescence, artefact control for SMM control-protein annotation, profiling panel (AID 1140); conditions: WGA-A647 binding, 635 nm fluorescence, higher = more signal;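 further: score merges 667 nm feature emission with signal to noise over triplicate slides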
[10] = target: Luciferin 4-monooxygenase (Photinus pyralis) (UniProt P08659); assay: inhibition of purified Photinus pyralis luciferase – biochemical, luminescence, purified enzyme, 2006 set, primary screen (AID 1141); conditions: purified firefly luciferase, SteadyGlo luminescence, 30 min; higher = more signal, called active from +8 up or from −8 down;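 further: cell-free assay with purified firefly luciferase at 100 ng per well in PBS; test concentration not given here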
Sequence of Luciferin 4-monooxygenase (Photinus pyralis) (P08659 whole entry, looked up): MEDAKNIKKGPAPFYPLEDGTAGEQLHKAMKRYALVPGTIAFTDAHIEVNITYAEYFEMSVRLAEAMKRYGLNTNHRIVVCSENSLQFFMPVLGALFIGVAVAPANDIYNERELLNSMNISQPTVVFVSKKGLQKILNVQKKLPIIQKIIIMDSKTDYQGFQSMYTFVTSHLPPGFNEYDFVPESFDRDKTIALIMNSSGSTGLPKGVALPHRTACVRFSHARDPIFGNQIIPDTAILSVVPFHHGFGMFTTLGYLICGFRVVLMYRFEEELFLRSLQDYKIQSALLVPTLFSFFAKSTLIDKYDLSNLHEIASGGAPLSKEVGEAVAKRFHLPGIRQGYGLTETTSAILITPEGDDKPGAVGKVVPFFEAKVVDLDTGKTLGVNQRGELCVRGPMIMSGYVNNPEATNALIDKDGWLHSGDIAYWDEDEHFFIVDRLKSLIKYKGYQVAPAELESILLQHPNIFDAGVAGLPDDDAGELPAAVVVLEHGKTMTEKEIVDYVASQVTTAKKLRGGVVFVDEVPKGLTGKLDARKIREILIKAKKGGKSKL

[11] = test system: Wnt5a (protein binding on small-molecule microarray); assay: small molecules binding Wnt5a protein – biophysical, small-molecule microarray, 635/667 nm fluorescence, primary screen (AID 1142); conditions: 635 nm fluorescence, higher = more signal;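 further: fluorescence read at 667 nm with signal to noise per printed feature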
[12] = ATP-based viability of Huh7 replicon cells – cell-based, CellTiter-Glo luminescence, basal, 48 h, cytotoxicity control for HCV replication inhibitor project, primary screen (AID 1143); conditions: higher = more signal, called active from +8 up or from −8 down;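 further: Huh7 hepatoma cells carrying a hepatitis C replication reporter with no stimulus; test concentration not given here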
[13] = Pseudomonas biofilm growth suppression – PAO1 strain, BacTiter-Glo luminescence, LB-PBS, primary screen (AID 1144); conditions: P. aeruginosa PAO1 biofilm, 12 h, higher = more signal
[14] = basal CRE-LacZ reporter activity in PC12 – cell-based, unstimulated, primary screen (AID 1145); conditions: no forskolin, luminescence, 4.5 h, higher = more signal, called active from +8 up or from −8 down
[15] = forskolin-driven CRE-LacZ activity in PC12 – cell-based, CRE-LacZ reporter, forskolin-stimulated, primary screen (AID 1146); conditions: luminescence, 4.5 h, higher = more signal, called active from +8 up or from −8 down;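 further: PC12 cells with 6xCRE LacZ reporter stimulated by forskolin 10 µM; beta-galactosidase reporter signal reflecting CREB driven transcription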
[16] = target: Streptavidin (Streptomyces avidinii) (UniProt P22629); assay: compounds binding control protein streptavidin – biophysical, small-molecule microarray, 635/667 nm fluorescence, artefact control for SMM compound annotation, primary screen (AID 1147); conditions: higher = more signal;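 further: signal reflects streptavidin binding to arrayed compounds as a control protein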
Sequence of Streptavidin (Streptomyces avidinii) (P22629 whole entry, looked up): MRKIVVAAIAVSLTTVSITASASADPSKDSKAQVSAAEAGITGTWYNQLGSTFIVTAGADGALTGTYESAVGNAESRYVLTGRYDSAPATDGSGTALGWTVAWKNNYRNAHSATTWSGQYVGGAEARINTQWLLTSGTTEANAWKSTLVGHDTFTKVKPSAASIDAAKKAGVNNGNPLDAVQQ

[17] = probe aInhba binding on compound microarray – biochemical, small-molecule microarray, 635/667 nm fluorescence, primary screen (AID 1148); conditions: higher = more signal;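 further: score merges 667nm spot fluorescence with signal-to-noise for antibody binding to printed compounds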
[18] = target: Torsin-1A (Homo sapiens) (UniProt O14656); assay: TOR1A wild-type binding on microarray – cell lysate, small-molecule microarray, lysate, 635/667 nm, primary screen (AID 1149); conditions: COS7 hTOR1A-WT lysate, 635 nm fluorescence, higher = more signal
Sequence of Torsin-1A (Homo sapiens) (O14656 whole entry, looked up): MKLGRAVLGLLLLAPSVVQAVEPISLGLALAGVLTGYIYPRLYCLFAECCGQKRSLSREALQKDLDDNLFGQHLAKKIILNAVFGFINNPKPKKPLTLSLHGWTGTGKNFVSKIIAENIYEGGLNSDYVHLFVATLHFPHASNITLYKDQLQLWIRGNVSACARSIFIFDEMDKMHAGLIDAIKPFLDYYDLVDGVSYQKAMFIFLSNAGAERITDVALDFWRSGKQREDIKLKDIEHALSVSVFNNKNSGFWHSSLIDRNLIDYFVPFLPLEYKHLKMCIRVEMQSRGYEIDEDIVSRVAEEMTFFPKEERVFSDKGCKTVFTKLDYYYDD

[19] = target: Torsin-1A (Homo sapiens) (UniProt O14656); assay: torsin A mutant lysate binding on microarrays – cell lysate, small-molecule microarray, COS7 lysate, 635/667 nm fluorescence, primary screen (AID 1150); conditions: COS7 hTOR1A mutant lysate, 635 nm fluorescence, higher = more signal;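 further: score pools 667 nm emission and signal to noise measuring lysate protein binding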
[20] = test system: Sonic hedgehog protein (Shh); assay: Sonic hedgehog microarray binding compounds – biochemical, small-molecule microarray, 635/667 nm fluorescence, primary screen (AID 1151); conditions: 635 nm fluorescence, higher = more signal;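 further: Shh protein binding to compounds spotted on small-molecule microarray slides; score combines spot fluorescence intensity with signal-to-noise across triplicate slides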

Compound | composite z-score [1] | composite z-score [2] | composite z-score [3] | composite z-score [4] | composite z-score [5] | composite z-score [6] | z-score [7] | composite z-score [8] | composite z-score [9] | z-score [10] | composite z-score [11] | z-score [12] | z-score [13] | z-score [14] | z-score [15] | composite z-score [16] | composite z-score [17] | composite z-score [18] | composite z-score [19] | composite z-score [20]
COCCOC(=O)N1C(=O)[C@@]2(c3ccccc31)[C@H](c1ccccc1OCCO)N1[C@H](c3ccccc3)[C@H](c3ccccc3)OC(=O)[C@H]1[C@@H]2C(=O)N1CCc2cc(OC)c(OC)cc2C1 | 1.14 | 0.659 | 0.413 | 0.457 | 1.27 | 1.36 | -1.03 | 0.756 | 0.435 | -0.209 (inactive) | 0.212 | -3.53 (inactive) | -1.04 (inactive) | 0.0736 (inactive) | 2.88 (inactive) | 0.02 | 0.255 | 0.517 | 0.546 | 1.24
CCCN1C(=O)[C@@]2(Cc3ccccc3)N=C(c3ccc(OCCCO)cc3)O[C@H]2c2ccccc21 | 0.856 | 1.08 | 0.86 | 0.753 | 1.42 | 1.73 | 0.686 | 0.757 | 0.445 | -4.05 (inactive) | 0.421 | -5.03 (inactive) | -0.657 (inactive) | 1.61 (inactive) | -0.979 (inactive) | -0.0407 | 0.215 | 1.06 | 0.884 | 1.72
COc1ccc([Si](C)(C)[C@@H]2[C@@H](CCO)O[C@]3(C(=O)N(Cc4ccc(N5C(=O)c6ccccc6Oc6ccccc65)cc4)c4ccccc43)[C@H]2C)cc1 | 0.0758 | -0.235 | -0.394 | -0.0953 | -0.163 | -1.1 | -0.285 | 0.0179 | 0.104 | 0.173 (inactive) | -0.355 | -7.17 (inactive) | -0.734 (inactive) | 2.5 (inactive) | 0.286 (inactive) | -0.132 | -0.179 | -1.04 | -0.949 | 0.0769
COCCOC(=O)N1C(=O)[C@@]2(c3cc(C#CCNC(N)=O)ccc31)[C@H](C(=O)N1CCCCCCC1)[C@H]1C(=O)O[C@H](c3ccccc3)[C@H](c3ccccc3)N1[C@@H]2c1ccc(OCCO)cc1 | -0.456 | 0.492 | 0.423 | 0.577 | 1.15 | 0.126 | -1.6 | 0.577 | 0.534 | -1.19 (inactive) | 0.0855 | -0.897 (inactive) | -1.52 (inactive) | 0.22 (inactive) | -0.311 (inactive) | 0.32 | 0.232 | 0.0121 | 0.145 | 0.438
[N-]=[N+]=Nc1ccccc1C[C@]1(C(=O)NCCN2CCOCC2)N=C(c2ccc(OCCCO)cc2)O[C@H]1c1ccccc1N=[N+]=[N-] | 1.55 | 1.24 | -0.0277 | 0.94 | 1.39 | 1.65 | 2.42 | 0.499 | 0.687 | -5.36 (inactive) | 0.682 | -3.68 (inactive) | -0.933 (inactive) | 0.573 (inactive) | -1.29 (inactive) | 0.678 | 0.726 | 0.818 | 0.954 | 0.926
